The results in this text go back to PubChem BioAssay AID1259313 (Sanford-Burnham Center for Chemical Genomics, 2017).

Values joined by “and” are separate entries in the source; they are usually repeats but may differ in a detail not shown here. Equal values may be shown once. In all, about 340,000 compounds went through this assay and about 8,500 (2.5%) were called active. This excerpt belongs to a sample that is enriched for actives. Values without a mark were called inactive.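 How the source made its calls: active means melting temperature shift of at least 10% of the positive control shift, at one fixed dose; inactive means the rest.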

The assay deals with Glutamate receptor ionotropic, NMDA 3A (GRIN3A) ligand-binding domain. The experiment in a line: binders of NR3A ligand-binding domain, primary screen, biophysical, differential scanning fluorimetry, uHTS (AID 1259313). To be noted: NR3A LBD differential scanning fluorimetry, at 25 µM, active compounds read high, 0% = protein alone, 100% = glycine-bound protein.
In the case of `O=S(=O)(NCCCc1ccccc1)c1ccc(Br)cc1`, the Tm shift relative to glycine control was -5.32%.
For `Cc1[nH]n(C(N)=S)c(=O)c1N=Nc1ccc(Cl)cc1Cl`, the Tm shift relative to glycine control is 15% (active).
With `NC(=O)c1ccsc1NC(=O)COC(=O)COc1ccc(C=O)cc1` the figure was -1%.
With `C=CCn1c(P(C)(=O)O)nc2ccccc21` the figure was -0.35% and 1.55%; with `Cc1csc(NC(=O)C2CCN(S(=O)(=O)c3ccccc3)CC2)n1`, 2.42%; with `O=C(c1cc(-c2ccc(Cl)s2)nc2ccccc12)N1CCOCC1`, -0.91%.
Turning to `CC1CCCCC1NC(=O)Cn1cnc2c1c(=O)n(C)c(=O)n2C` (stereo not given), the Tm shift relative to glycine control was -0.41%.
As for `O=C(Nc1cc(S(=O)(=O)Nc2ccc(Cl)cc2)ccc1O)c1ccc(F)cc1F`, the figure is 37.7% (active).
As for `O=C(C[C@H]1C[C@H](C(=O)N2CCOCC2)[C@@]2(CCC3CCCC3)c3[nH]c4ccc(Cl)cc4c3CCN2C1=O)NCc1ccco1`, the figure is 3%; as for `CNc1nc(Nc2ccc(C)c(Cl)c2)nc(N)c1[N+](=O)[O-]`, 25.8% (active).
With `CCOc1ccc(C(CCc2ccccc2)NC(=O)c2ccc(OC)c(OC)c2)cc1OCC` (stereo not given) the figure was -0.18%; with `CC1CCN(C(=O)COC(=O)CCC(=O)c2cccs2)CC1`, 0.85%.
As for `C[C@@H](C(=O)N1CCNCC1)n1cc(CCC(=O)O)nn1`, the Tm shift relative to glycine control is 1.39%.
In the case of `CC(C)N(C(=O)CSc1nnc(NC2CC2)s1)c1ccccc1`, the Tm shift relative to glycine control is -1.56%.
`COc1ccc(N2C(=O)C3C(C2=O)C(C(=O)c2ccccc2)N2CCCC32)cc1` (stereo not given): the Tm shift relative to glycine control is -1.47%.
Consider `COc1cc(/C(=C/c2ccccc2)c2ccccc2)c2c(c1)oc1ccccc12`, for which the Tm shift relative to glycine control is 3.2%.
As for `COc1ccccc1Cn1c(C)nnc1-c1cnn(C)c1N`, the figure is 1%; as for `O=c1c2ccccc2nc2n1C(CSCc1cccc(C(F)(F)F)c1)CS2` (stereo not given), 16.1% (active); as for `O=C(Nc1ccccc1)Nc1nc2ccccc2s1`, 26.3% (active).
With `Cc1ccc2nc(C)c3c(c2c1)N(c1ccccc1)CC3` the figure was -1.71%.
As for `COc1ccc(/C=C/C(=O)OCC(=O)NCc2cccs2)cc1OC`, the Tm shift relative to glycine control is 0.79%.
With `CN(NC(=O)C1CC(=O)N(c2ccccc2)C1)C1=NS(=O)(=O)c2ccccc21` (stereo not given) the figure was -0.38%; with `COc1ccc(C(=O)NCc2nnc(SCC(=O)Nc3cccc(OC)c3)o2)cc1`, -1.39%; with `CCO[C@@H]1OC(C(N)=O)=C[C@H](c2ccc(Br)cc2)[C@H]1CCCO`, 2.58%.
As for `CCc1cccc(NC(=O)CCNS(=O)(=O)c2cccc3nonc23)c1`, the figure is -1.5%.
